Inconclusive results are not listed. Activity calls are given as the source filed them. The call rests on the fitted dose curve; in most records, active means well fitted curve in the direction sought with a large enough effect; inconclusive means small, poorly fitted or top-dose-only effect, or another doubt; inactive means no such curve, though single readings can be large; an effect the other way counts as inactive or inconclusive.
Experiments:
[1] = system: Es-2; assay: Primary qHTS to identify gynecologic anti-cancer compounds using libraries of approved drugs and bioactive compounds (AID 1345084); conditions: Gynecologic cancer cell panel viability, ATPlite luminescence, 48 h; series mostly up to 57.5 µM; further: nearly all actives have a fitted effect of over 55% in size; on activity change, negative = cytotoxicity: on the % scale 0 is the no-effect control and ±100 the full control effect
Procedure, shortened: (§1)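 Five-concentration response, 48 h; readout is ATP-driven luciferase luminescence.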

[2] = system: HeLa; assay: as above; conditions: Gynecologic cancer cell panel viability, ATPlite luminescence, 48 h; series mostly up to 57.5 µM
Procedure, shortened: as §1

[3] = system: Hek293T; assay: as above; conditions: Gynecologic cancer cell panel viability, ATPlite luminescence, 48 h, control line for the selectivity index; series mostly up to 57.5 µM
Procedure, shortened: as §1

[4] = system: JEG-3; assay: as above; conditions: Gynecologic cancer cell panel viability, ATPlite luminescence, 48 h; series mostly up to 57.5 µM
Procedure, shortened: as §1

[5] = system: OV90; assay: as above; conditions: Gynecologic cancer cell panel viability, ATPlite luminescence, 48 h; series mostly up to 57.5 µM
Procedure, shortened: as §1

[6] = system: PA-1; assay: as above; conditions: Gynecologic cancer cell panel viability, ATPlite luminescence, 48 h; series mostly up to 57.5 µM
Procedure, shortened: as §1

[7] = system: SKOV3; assay: as above; conditions: Gynecologic cancer cell panel viability, ATPlite luminescence, 48 h; series mostly up to 57.5 µM
Procedure, shortened: as §1

[8] = system: Tov-21-G; assay: as above; conditions: Gynecologic cancer cell panel viability, ATPlite luminescence, 48 h; series mostly up to 57.5 µM
Procedure, shortened: as §1

[9] = system: Tov112D; assay: as above; conditions: Gynecologic cancer cell panel viability, ATPlite luminescence, 48 h; series mostly up to 57.5 µM
Procedure, shortened: as §1

[10] = system: astro; assay: Drug repurposing screens with cells derived from glioblastoma tumor samples (AID 1345199); conditions: viability, ATP luminescence, 48 h; series mostly up to 45.9 µM; further: nearly all actives have a fitted effect of over 40% in size
Procedure, shortened: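 Four patient lines of CD133+ GBM neurospheres were screened at several concentrations; hits were retested in those lines plus three slower-growing GBM lines, using 48-hour treatment and ATP-based viability.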
Potency means the concentration at half of the fitted maximal effect.

CC(C)(O)CNc1nc(Nc2ccnc(C(F)(F)F)c2)nc(-c2cccc(C(F)(F)F)n2)n1
inactive: Potency [1] | Potency [2] | Potency [3] | Potency [4] | Potency [5] | Potency [6] | Potency [7] | Potency [8] | Potency [9]

O=S(=O)(NC1CCNCC1)c1cc(S(=O)(=O)c2ccccc2)ccc1C(F)(F)F
inactive: Potency [1] | Potency [2] | Potency [3] | Potency [4] | Potency [5] | Potency [6] | Potency [8] | Potency [9]

COc1ccc(C[C@H](N)C(=O)N[C@H]2[C@@H](O)[C@H](n3cnc4c(N(C)C)ncnc43)O[C@@H]2CO)cc1
active: Potency [1] 3.16 µM | Potency [2] 2 µM | Potency [3] 2.82 µM | Potency [4] 3.98 µM | Potency [5] 3.16 µM | Potency [6] 0.708 µM | Potency [7] 3.55 µM | Potency [8] 3.98 µM | Potency [9] 2 µM | Potency [10] 3.16 µM

CCOC(=O)c1c(C)nn(-c2cccc([N+](=O)[O-])c2)c1C
inactive: Potency [1] | Potency [2] | Potency [3] | Potency [4] | Potency [5] | Potency [6] | Potency [7] | Potency [8] | Potency [9]

COc1ccc2cc(OCC3(C(=O)O)CN(C(=O)c4ccc(F)cc4)C3)ccc2c1
inactive: Potency [1] | Potency [2] | Potency [3] | Potency [4] | Potency [5] | Potency [6] | Potency [8] | Potency [9]

C=C1CCC2C(C)(C)C(O)CCC2(C)C1CCC(C)CCOC(=O)CCC(=O)O (stereo not drawn)
inactive: Potency [1] | Potency [2] | Potency [3] | Potency [4] | Potency [5] | Potency [6] | Potency [8] | Potency [9]

C[C@@H]1O[C@@H](O[C@H]2[C@H](OC(=O)[C@]34CCC(C)(C)C[C@H]3C3=CCC5[C@@]6(C)C[C@H](O)[C@H](O[C@@H]7O[C@H](CO[C@@H]8OC[C@H](O)[C@H](O)[C@H]8O)[C@@H](O)[C@H](O)[C@H]7O)C(C)(C)C6CC[C@@]5(C)[C@]3(C)C[C@H]4O)OC[C@@H](O)[C@@H]2O)[C@H](O)[C@H](O[C@@H]2OC[C@](O)(CO)[C@H]2O)[C@H]1O[C@@H]1OC[C@H](O)[C@H](O[C@@H]2OC[C@@H](O)[C@H](O)[C@H]2O)[C@H]1O (stereo partly drawn)
inactive: activity change, negative = cytotoxicity [1] -0.0559% [at 6.55 µM] | activity change, negative = cytotoxicity [2] 19.1% [at 6.55 µM] | activity change, negative = cytotoxicity [3] 7.42% [at 6.55 µM] | activity change, negative = cytotoxicity [4] -3.85% [at 6.55 µM] | activity change, negative = cytotoxicity [5] -1.75% [at 6.55 µM] | activity change, negative = cytotoxicity [6] 9.54% [at 6.55 µM] | activity change, negative = cytotoxicity [8] -3.09% [at 6.55 µM] | activity change, negative = cytotoxicity [9] 5.07% [at 6.55 µM]

CC(=O)NCCCCn1c2c(c3ccccc31)C(=O)NCC2
inactive: Potency [1] | Potency [2] | Potency [3] | Potency [4] | Potency [5] | Potency [6] | Potency [8] | Potency [9]

Source: PubChem BioAssay (NCATS)
